Results filed as inconclusive are left out. Active and inactive are the calls of the source. The call rests on the fitted dose curve; in most records, active means well fitted curve in the direction sought with a large enough effect; inconclusive means small, poorly fitted or top-dose-only effect, or another doubt; inactive means no such curve, though single readings can be large; an effect the other way counts as inactive or inconclusive.
How the values were obtained:
[1] = test system: Zika virus NS2B-NS3 protease (unlinked complex); test: Primary screen GU Rhodamine qHTS for Zika virus inhibitors: Unlinked NS2B-NS3 protease assay (AID 1347159); further: on the % scale 0 is the no-effect control and ±100 the full control effect; nearly all actives have a fitted effect of over 60% in size
Method in brief: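 In dose–response format, inhibition of unlinked protease (25 nM) was measured with 1.5 microM bis-peptide Rhodamine110 substrate. Aprotinin served as the intraplate control.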

[2] = test system: Zika virus NS2B-NS3 protease (linked construct); test: Primary screen NINDS Rhodamine qHTS for Zika virus inhibitors (AID 1347160); further: nearly all actives have a fitted effect of over 55% in size
Method in brief: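 Each compound, titrated, sat 15 min with 25 nM linked protease before 1.5 microM Rhodamine110 substrate went in. Fluorescence gain over the next 15 min, in pH 8.0 Tris with Tween 20, gave Hill-fitted curves.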

[3] = molecular target: Glutathione peroxidase 1 (Homo sapiens) (UniProt P07203); test: Primary qHTS Assay for Inhibitors of Recombinant Selenoprotein Glutathione Peroxidase 1 (GPX1) (AID 1845191); further: nearly all actives have a fitted effect of over 65% in size
Chain of Glutathione peroxidase 1 (Homo sapiens) (P07203 whole entry, looked up): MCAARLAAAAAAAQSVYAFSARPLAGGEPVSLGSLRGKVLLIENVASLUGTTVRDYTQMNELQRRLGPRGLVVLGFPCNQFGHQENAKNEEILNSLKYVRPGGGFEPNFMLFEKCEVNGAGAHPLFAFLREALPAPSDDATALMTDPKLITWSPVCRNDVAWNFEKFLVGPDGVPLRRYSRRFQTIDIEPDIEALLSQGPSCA
Method in brief: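 NADPH consumption tracked by fluorescence at 340/450 nm between t=0 and t=15 min, room temperature. Final mix: 10 nM GPX1, 100 nM glutathione reductase, 1 mM GSH, 0.5 mM NADPH, 0.5 mM cumene hydroperoxide, 0.01% BSA; 30 min compound–enzyme preincubation.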

[4] = molecular target: Phospholipid hydroperoxide glutathione peroxidase GPX4 (Homo sapiens) (UniProt P36969); test: Primary qHTS Assay for Inhibitors of Recombinant Selenoprotein Glutathione Peroxidase 4 (GPX4) (AID 1845192); further: nearly all actives have a fitted effect of over 65% in size
Chain of Phospholipid hydroperoxide glutathione peroxidase GPX4 (Homo sapiens) (P36969 whole entry, looked up): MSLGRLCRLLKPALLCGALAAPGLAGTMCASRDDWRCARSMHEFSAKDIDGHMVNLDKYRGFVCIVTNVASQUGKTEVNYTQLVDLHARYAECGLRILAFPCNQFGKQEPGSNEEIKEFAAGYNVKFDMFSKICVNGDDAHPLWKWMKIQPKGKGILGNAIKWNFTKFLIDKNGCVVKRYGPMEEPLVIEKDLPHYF
Method in brief: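 NADPH consumption followed by fluorescence at 340/450 nm, t=0 and after 15 min at room temperature. Reaction started with cumene hydroperoxide (0.5 mM final) after 30 min compound–GPX4 preincubation; final 200 nM GPX4, 100 nM GR, 1 mM GSH, 0.5 mM NADPH.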

[5] = molecular target: Luciferin 4-monooxygenase (Photinus pyralis) (UniProt P08659); test: Primary firefly luciferase (FLuc) qHTS assay for identification of artifact compounds. (AID 1845220); conditions: outcome: dose series up to 54.1 µM unless noted; further: nearly all actives have a fitted effect of over 60% in size
Method in brief: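 Cell-free, 1536-well qHTS. Buffer pH 7.6 with 0.01% Tween-20 and 0.05% BSA; 10 uM D-luciferin, 10 uM ATP; 10 nM P. pyralis luciferase; luminescence after 5 min.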

[6] = Primary fluorescence-based thiol-reactive (MSTI) qHTS assay for identification of artifact compounds. (AID 1845221);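 further: thiol-reactive compounds lower the probe fluorescence signal; nearly all actives have a fitted effect of over 65% in size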
Method in brief: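 MSTI probe at 4 uM final in 2% DMSO/PBS pH 7.4; compounds, 1 h at room temperature in dark. Fluorescence Ex/Em 525/598 nm, normalised to Acetyl-MSTI and MSTI, fitted to 4-parameter Hill.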

[7] = test system: Nanoluciferase (engineered Oplophorus gracilirostris luciferase); test: Primary Nanoluciferase (NLuc) qHTS assay for identification of artifact compounds. (AID 1845222);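 further: 0% = DMSO and -100% = no enzyme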
Method in brief: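 Compounds are pinned into diluted (1:55) conditioned medium of NLuc-expressing S16 cells and held 15 min at room temperature protected from light. Nano-Glo substrate follows, and luminescence is read 5 min later.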

[8] = test system: CRL-7250; test: Cytotoxic Profiling of Annotated Libraries Using Quantitative High-Throughput Screening (AID 1296008); conditions: Five cell lines viability, CellTiter-Glo ATP luminescence, 48-72 h; max response: hits give low values; further: nearly all actives have a fitted effect of over 60% in size; on max response: on the % scale 0 is the no-effect control and ±100 the full control effect
Method in brief: (§1)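 Cytotoxicity was measured as CellTiter-Glo ATP luminescence, read after 10 min at room temperature. Compound treatment of the cells lasted 48 or 72 hr at 37 degrees Celsius in a qHTS format.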

[9] = test system: NIH3T3; test: as above; conditions: Five cell lines viability, CellTiter-Glo ATP luminescence, 48-72 h; max response: hits give low values
Method in brief: as §1

[10] = test system: C33A; test: Primary qHTS to identify gynecologic anti-cancer compounds using libraries of approved drugs and bioactive compounds (AID 1345084); conditions: Gynecologic cancer cell panel viability, ATPlite luminescence, 48 h; series mostly up to 57.5 µM; further: on the % scale 0 is the no-effect control and ±100 the full control effect; nearly all actives have a fitted effect of over 55% in size
Method in brief: (§2)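 Cells, 1,000 per well, plated 16 h, then exposed 48 h at 37 C to compounds. Viability by ATPlite luminescence after 15 min at room temperature.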

[11] = test system: CAOV3; test: as above; conditions: Gynecologic cancer cell panel viability, ATPlite luminescence, 48 h; series mostly up to 57.5 µM
Method in brief: as §2

[12] = test system: CASKI; test: as above; conditions: Gynecologic cancer cell panel viability, ATPlite luminescence, 48 h; series mostly up to 57.5 µM
Method in brief: as §2

[13] = test system: Es-2; test: as above; conditions: Gynecologic cancer cell panel viability, ATPlite luminescence, 48 h; series mostly up to 57.5 µM
Method in brief: as §2

[14] = test system: Hek293T; test: as above; conditions: Gynecologic cancer cell panel viability, ATPlite luminescence, 48 h, control line for the selectivity index; series mostly up to 57.5 µM
Method in brief: as §2

[15] = test system: JEG-3; test: as above; conditions: Gynecologic cancer cell panel viability, ATPlite luminescence, 48 h; series mostly up to 57.5 µM
Method in brief: as §2

[16] = test system: OV90; test: as above; conditions: Gynecologic cancer cell panel viability, ATPlite luminescence, 48 h; series mostly up to 57.5 µM
Method in brief: as §2

[17] = test system: PA-1; test: as above; conditions: Gynecologic cancer cell panel viability, ATPlite luminescence, 48 h; series mostly up to 57.5 µM
Method in brief: as §2

[18] = test system: Tov-21-G; test: as above; conditions: Gynecologic cancer cell panel viability, ATPlite luminescence, 48 h; series mostly up to 57.5 µM
Method in brief: as §2

[19] = test system: Tov112D; test: as above; conditions: Gynecologic cancer cell panel viability, ATPlite luminescence, 48 h; series mostly up to 57.5 µM
Method in brief: as §2

[20] = molecular target: Calcium and integrin-binding protein 1 (Homo sapiens) (UniProt Q99828); test: Primary qHTS for Identification of Calcium Integrin Binding Protein 1 (CIB1) Competitor (AID 1508620);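 further: GST tagged CIB1 binding a fluorescein labelled alphaIIb integrin peptide tracer; top concentration of the series differs between compounds; on the % scale 0 is the no-effect control and ±100 the full control effect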
Chain of Calcium and integrin-binding protein 1 (Homo sapiens) (Q99828 whole entry, looked up): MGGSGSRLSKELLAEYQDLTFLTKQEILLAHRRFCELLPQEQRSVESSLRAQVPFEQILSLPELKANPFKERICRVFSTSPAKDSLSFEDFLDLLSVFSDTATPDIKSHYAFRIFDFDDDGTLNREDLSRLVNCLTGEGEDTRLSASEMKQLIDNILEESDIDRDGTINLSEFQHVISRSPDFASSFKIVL
Method in brief: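 CIB1-GST (1 uM final) and compound incubated 15 min at room temperature before adding FITC-alphaIIb peptide tracer (100 nM final). Competition for binding read by fluorescence polarization (ex 480, em 540) after another 15 min at room temperature.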

NCCCCCNC1(c2ccccc2)CCCCC1
inactive: Potency [1] | Potency [2] | Potency [3] | Potency [4] | outcome [5] | Potency [6] | Potency [7] | max response [8] -4.91% | max response [9] -1.15% | Potency [10] | Potency [11] | Potency [12] | Potency [13] | Potency [14] | Potency [15] | Potency [16] | Potency [17] | Potency [18] | Potency [19]

CC(=O)OC[C@]12[C@H](OC(C)=O)C(=O)[C@@H]3[C@@H](O)[C@@]14O[C@@]3(C)COC(=O)c1cccnc1[C@@H](C)[C@H](C)C(=O)O[C@@H]([C@H](OC(C)=O)[C@@H]2OC(C)=O)[C@]4(C)O
inactive: Potency [1] | Potency [2] | Potency [3] | Potency [4] | outcome [5] | Potency [6] | Potency [7] | outcome [8] | max response [9] 0.381% | Potency [10] | Potency [11] | Potency [12] | Potency [13] | Potency [14] | Potency [15] | Potency [16] | Potency [18] | Potency [19]

CCCN(CCC)CCc1ccc(OC)c(OCCc2ccccc2)c1
inactive: Potency [1] | Potency [2] | Potency [20] | Potency [3] | Potency [4] | outcome [5] | Potency [6] | Potency [7] | max response [8] 3.48% | max response [9] 1.81% | Potency [10] | Potency [11] | Potency [12] | Potency [13] | Potency [14] | Potency [15] | Potency [17] | Potency [18] | Potency [19]

Oc1ccc2c(c1)C13CCCC[C@H]1[C@@H](C2)N(CC1CCC1)CC3
inactive: Potency [2] | Potency [3] | Potency [4] | outcome [5] | Potency [6] | Potency [7] | max response [8] -16.2% | max response [9] -7.5% | Potency [10] | Potency [11] | Potency [12] | Potency [14] | Potency [15] | Potency [18] | Potency [19]

C[C@@H]1CCC2[C@@H](C)C(=O)OC3O[C@@]4(C)CCC1[C@]32OO4 (stereo not given in full)
inactive: Potency [1] | Potency [2] | Potency [20] | Potency [4] | outcome [5] | Potency [6] | Potency [7] | max response [8] -1.83% | max response [9] -13.5% | Potency [10] | Potency [11] | Potency [12] | Potency [13] | Potency [14] | Potency [15] | Potency [16] | Potency [17] | Potency [18] | Potency [19]

COC(=O)[C@@]1(C)C(=O)C=C[C@]2(C)c3c(O)cc(C(C)C)cc3[C@H](O)[C@@H](OC(C)=O)C12 (stereo not given in full)
inactive: Potency [1] | Potency [2] | Potency [20] | Potency [3] | Potency [4] | outcome [5] inactive [at 25.7 µM] | Potency [6] | Potency [7] | outcome [8] | max response [9] -1.38% | Potency [10] | Potency [11] | Potency [12] | Potency [13] | Potency [14] | Potency [15] | Potency [16] | Potency [17] | Potency [18] | Potency [19]
